High-throughput results deposited in PubChem BioAssay by National Center for Advancing Translational Sciences (NCATS).
Hits are enriched below; roughly 11% of the tested compounds scored in any of these assays.
SW480 rereplic: DNA re-replication induction in SW480 cells; Potency, µM (series often up to 46.1 µM), most hits filed as activators; 1.8% of 340,000 active; SW480 DNA re-replication, Hoechst DNA content imaging, 48 h; note: nearly all actives have a fitted effect of over 55% in size
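Image-based DNA-content assay: after two days of treatment, nuclei were labelled with the DNA dye Hoechst and imaged, and hits were compounds raising the count of nuclei showing high fluorescence intensity.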
VP16 counter: counter-screen for ROR gamma inhibitors: Gal4-VP16 reporter. Potency, µM (series often up to 53.6 µM), hits mostly inhibitors. Drosophila S2 Gal4-VP16 UAS-luciferase, luminescence, 20 h. 3.5% of 310,000 active;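 note: Gal4-VP16 expression switched on by copper sulfate through the metallothionein promoter; nearly all actives have a fitted effect of over 50% in size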
MCF10A rereplic: inducers of DNA re-replication in MCF 10A breast cells. MCF 10A DNA re-replication, Hoechst nuclear intensity, 48 h. Potency, µM (titrated, usually from 46.1 µM), usual class: activators. 2.9% of 350,000 active; note: nearly all actives have a fitted effect of over 50% in size
RORg inh: blocks mouse ROR gamma transcriptional activity | P51450 | Drosophila S2 Gal4-RORgamma UAS-luciferase reporter, 20 h | Potency, µM (titrated, usually from 53.6 µM), actives largely listed as inhibitors | 5.4% of 310,000 active; note: nearly all actives have a fitted effect of over 60% in size
Target sequence (P51450 whole entry, looked up, the tested form may be a part): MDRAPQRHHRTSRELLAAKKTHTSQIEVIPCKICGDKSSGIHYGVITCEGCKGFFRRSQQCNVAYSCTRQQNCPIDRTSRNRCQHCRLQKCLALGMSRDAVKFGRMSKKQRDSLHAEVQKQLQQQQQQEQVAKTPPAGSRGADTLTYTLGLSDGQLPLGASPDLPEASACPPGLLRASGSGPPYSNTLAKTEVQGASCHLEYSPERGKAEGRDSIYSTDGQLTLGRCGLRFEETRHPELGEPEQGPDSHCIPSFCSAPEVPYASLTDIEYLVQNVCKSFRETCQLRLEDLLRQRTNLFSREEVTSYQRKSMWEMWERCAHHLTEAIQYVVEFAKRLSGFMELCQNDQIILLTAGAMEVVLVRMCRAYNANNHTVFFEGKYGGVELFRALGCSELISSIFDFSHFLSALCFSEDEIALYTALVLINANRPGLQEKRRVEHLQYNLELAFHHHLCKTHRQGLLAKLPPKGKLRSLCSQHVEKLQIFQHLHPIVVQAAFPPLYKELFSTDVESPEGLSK
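Read-out: Photinus luciferase luminescence; inhibitors lower reporter signal. Insect Schneider cells with Gal4-ROR gamma fusion under metallothionein promoter, UAS reporter; 700 uM final copper sulfate induction, 20 hr, ambient temperature.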
IL1B secr inh: blocks inflammasome-driven IL-1 beta release; THP-1 LPS/ATP IL-1B secretion, AlphaLISA, 16 h; hits give low values; activity change, % at 57.5 µM; 4.7% of 360,000 active; AID 743279; in the data active = activity change below about -50%; inconclusive = mostly about -30% to -49%
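THP-1 cells pretreated 1 hr with compounds (up to 57.5 uM final), then stimulated with LPS (250 ng/mL final) plus ATP (1.25 mM final); secreted IL-1B measured by AlphaLISA after 16 hr, decreased signal indicating inhibition.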
Hits are given with their value; - = inactive; ? = inconclusive; . = not tested or not shown; ! = not active in a repeat; [ ] = another dose, or the depositor's remark. Unless noted, calls come from the whole dose curve; as a rule, active = well fitted curve in the direction sought with a large enough effect; inconclusive = small, poorly fitted or top-dose-only effect, or another doubt; inactive = no such curve, though single readings can be large; an effect the other way counts as inactive or inconclusive.

SMILES | SW480 rereplic | VP16 counter | MCF10A rereplic | RORg inh | IL1B secr inh
N#Cc1ccc(CN2CCC3(CCNCC3)CC2)cc1 | . | - | . | - | .
COc1ccc(CCCNC(=O)C2Cc3c(-c4cccc(NC(C)=O)c4)ccnc3O2)cc1 (configuration not stated) | . | . | . | . | -
CCCCc1cc(=O)oc2cc(C)cc(OCC(=O)NCc3ccccn3)c12 | - | - | - | - | -
Cc1ccc(C(=O)CC(=O)c2ccc(C(C)(C)C)cc2)cc1 | - | ? | - | ? | -
Cc1ccc(OCC(=O)N2N=C(C(F)(F)F)CC2(O)C(C)(C)C)cc1C (configuration not stated) | ? | ? | 8.2µM | - | -
CCOc1ccc(CNC(=O)Nc2ccccc2)cc1 | - | - | - | - | -
Cc1ccc2cc3cc(C(=O)NCCCN4CCCCCC4)oc3nc2c1 | -[9.22 µM] | - | - | ? | -
COc1ccccc1CNCc1cccc(Oc2ccccc2)c1 | - | - | - | - | -82.8
CN(C)c1ncc2nc(-c3cccs3)c(=O)n(C[C@H]3CCCO3)c2n1 | . | - | . | - | .
O=c1c2ccccc2nnn1CSc1nc2ccccc2c(=O)n1CCCO | - | - | - | 10µM | -
COc1cccc(NC(=S)Nc2cccc3ccccc23)c1 | - | 6.31µM | - | 0.112µM | -
O=C(/C(=C\c1ccccc1)c1nc2ccccc2[nH]1)c1ccc(Cl)cc1 | ? | ? | 4.1µM | ? | -100
O=C(COC(=O)c1cccs1)Nc1cccc(S(=O)(=O)N2CCCCC2)c1 | - | . | - | . | -
COc1ccc(C)cc1N1CC(C(=O)OCc2nc(N)nc(Nc3ccccc3C)n2)CC1=O (configuration not stated) | ? | . | - | . | -
CCn1c(C)nc2cc(C(=O)N/N=C/c3cccc(O)c3O)ccc21 | ? | 11µM | ? | 2.2µM | -
CNC(=S)NN(c1ccccc1)c1ccccc1 | - | ? | - | 18µM | -
CC1CCCCN1C(=O)CSc1nc(C2CC2)nc2c1cnn2-c1ccccc1 (configuration not stated) | - | - | - | - | -91
O=C(NCC(c1ccc(F)cc1)N1CCOCC1)c1ccccc1F (configuration not stated) | - | - | - | - | -
CCC1CSC(Nc2ccc(C(=O)/C=C/c3ccc(Br)cc3)cc2)=N1 (configuration not stated) | ? | - | 16.4µM | - | -92.9
CC(C)Nc1ncnc2c1ncn2[C@H]1CN(Cc2ccc(F)cc2)C[C@@H](CO)O1 | . | . | . | . | -
N#Cc1ccc(C(=O)N2CCC3CC2c2cc(-c4ccc(F)cc4)ccc23)cc1 (configuration not stated) | - | . | - | . | -
C=CCOc1ccc2c(c1)CCC1C2CCC2(C)C(O)C(O)CC12 (configuration not stated) | ? | . | ? | . | -74.5
Cn1c(=N)n(CC(=O)c2ccc(Br)cc2)c2ccccc21 | - | . | ? | . | .
O=c1[nH]c2ccccc2nc1C(F)(F)F | ? | - | - | - | -
CCN(CC)CC(O)Cn1c(C)c(-c2ccccc2)c2cc([N+](=O)[O-])ccc21 (configuration not stated) | ? | - | ? | ? | -77
SMILES | SW480 rereplic | VP16 counter | MCF10A rereplic | RORg inh | IL1B secr inh
Cc1ccc(C(C)(C)C)cc1 | . | - | . | - | .
CCCc1cc(NCCN(C)C)n2c(nc3ccccc32)c1C#N | - | - | - | -[1.91 µM] | -
Cc1cccc(C(=O)N2CCc3cc(-c4csc(NC(=O)CN5CCCC5)n4)ccc32)c1 | ? | - | 16.4µM | ? | -
CSc1ncc(C(=O)Nc2cccnc2)c(C(F)(F)F)n1 | - | - | - | - | -
COc1ccc(/C=C/C(=O)Oc2ccc(/C=N/NC(=O)c3ccncc3)cc2)cc1 | - | - | - | - | -
O=C(c1cc(-c2ccc(Br)cc2)on1)N1CCCCCC1 | - | ? | - | - | -
Cc1cccc[n+]1CC(=O)/C=C1\N(C)c2ccccc2C1(C)C | - | 6.3µM | ? | ? | -
CCC(=O)c1ccc(OCC(=O)OCC(=O)NCCC2=CCCCC2)cc1 | - | . | - | . | -
O=C(CCC(F)(F)F)N1CCCC(N2CCN(c3cccc(Cl)c3)CC2)C1 (configuration not stated) | - | . | - | . | -
C=C(C)COc1ccc(-c2nc(N)ncc2-c2ccc(Br)cc2)c(O)c1 | ? | - | 23µM | - | -
O=C(Nc1ccc2ccccc2n1)c1ccccc1Cl | - | ? | - | 13µM | -
CC(OC(=O)CCc1nc2ccccc2c(=O)[nH]1)C(=O)Nc1ncc(Cl)cc1Cl (configuration not stated) | - | - | - | - | -77
CCOC(=O)C1(C)CCCN(C(=O)c2cccc(C#N)c2)C1 (configuration not stated) | . | . | . | . | -
CC1(C(=O)Nc2cnc3ccccc3c2)CCN1C(=O)C/C=C/c1ccccc1 (configuration not stated) | . | . | . | . | -
COCC(=O)N1CCC(Oc2ccc(C(=O)N3CCCCC3COC)cc2)CC1 (configuration not stated) | - | - | - | - | -
CCN(CC(=O)Nc1ccccc1SC)Cc1nc2ccccc2c(=O)[nH]1 | ? | 0.794µM | - | 0.224µM | -
COC(=O)c1cc(NC(=O)c2cc(-c3ccc(C(F)(F)F)cc3)oc2C(F)(F)F)ccc1N1CCOCC1 | 5.8µM | - | - | - | -
Cc1ccc2c(c1)-c1c(ssc1=S)C(C)(C)N2C(=O)CSC1=NCCS1 | - | - | - | ? | -66
N#C/C(=C\c1ccccc1C(F)(F)F)C(=O)Nc1ccccc1 | - | - | - | -[10 µM] | -69.7
CC(=O)NC(c1ccccc1)c1cc(Cl)c2cccnc2c1O (configuration not stated) | ? | 1.1µM | ? | 1.4µM | -
O=C(NCCOc1ccc(F)cc1)c1ccccc1SCc1ccccc1 | - | ? | ? | - | -108
Cc1c(C)n(Cc2ccc(Cl)cc2)c2ccc(C(=O)NCCN3CCOCC3)cc12 | ? | - | 11.6µM | - | -
COc1ccc(N=C2S/C(=C\c3ccc(Cl)c([N+](=O)[O-])c3)C(=O)N2CCN(C)C)cc1 | - | - | ? | ? | -61
CCCCN1C[C@H](CSC)[C@@H](CC(=O)Nc2ccc(Br)cc2)C1=O | . | . | . | . | -
OC[C@@H](O)C(O)[C@@H](O)CO (some centres not stated) | . | - | . | - | .
SMILES | SW480 rereplic | VP16 counter | MCF10A rereplic | RORg inh | IL1B secr inh
CSc1cccc(NC(=O)NCc2cccc(CNC(=O)Nc3cccc(SC)c3)c2)c1 | - | - | 7.31µM | ? | -
Cc1nc(Nc2cccc(Cl)c2)c2oc3ccccc3c2n1 | - | - | ? | - | -72.0
C[C@H](NC(=O)c1nc[nH]c1C(=O)N[C@@H](C)C(=O)OC(C)(C)C)C(=O)OCc1ccccc1 | - | ? | ? | ? | -
COc1ccc(-c2coc3c(C(=O)NCCN(C)C)cccc23)c(C)c1 | . | . | . | . | -
COc1cc(C(=O)N/N=C(\C)c2ccccn2)cc(OC)c1OC | 3.66µM | - | ? | - | -
COCCOc1ccc(C(F)(F)F)cc1NC(=O)c1ccc(C)cc1 | - | - | - | - | -
CC(C)(C)OC(=O)N1CCNc2ccccc2C1 | - | ? | - | 4µM | -
